Results reported in PubChem BioAssay (NCATS).
Results filed as inconclusive are left out. Calls of active or inactive are those of the source. Calls come from the whole dose curve; as a rule, active = well fitted inhibition curve with a large enough effect; inconclusive = small, poorly fitted or top-dose-only effect; inactive = flat fitted curve, though single readings scatter.

What was measured:
Assay in all cases: qHTS profiling for inhibitors of Plasmodium falciparum proliferation (AID 504749); note: nearly all actives have a fitted effect of over 60% in size
Details in all cases: P. falciparum in erythrocytes, SYBR Green DNA, 72 h; series mostly up to 28.7 µM
AA1029 = system: AA1029
Procedure, shortened: (§1)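 Quantitative HTS: compounds pinned into medium, infected erythrocytes added (0.3% parasitemia, 2.5% hematocrit), 72 h culture at 37 C under 5% CO2. Saponin/Triton lysis with SYBR Green I, overnight RT, then fluorescence read.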

CP211 = system: CP211
Procedure, shortened: as §1

CP217 = system: CP217
Procedure, shortened: as §1

CP250 = system: CP250
Procedure, shortened: as §1

CP252 = system: CP252
Procedure, shortened: as §1

CP256 = system: CP256
Procedure, shortened: as §1

CP260 = system: CP260
Procedure, shortened: as §1

CP297 = system: CP297
Procedure, shortened: as §1

CP315 = system: CP315
Procedure, shortened: as §1

CP335 = system: CP335
Procedure, shortened: as §1

DIV14 = system: DIV14
Procedure, shortened: as §1

DIV17 = system: DIV17
Procedure, shortened: as §1

FAB9 = system: FAB9
Procedure, shortened: as §1

ICS = system: ICS
Procedure, shortened: as §1

JCK = system: JCK
Procedure, shortened: as §1

N140 = system: N140
Procedure, shortened: as §1

PC15 = system: PC15
Procedure, shortened: as §1

PC26 = system: PC26
Procedure, shortened: as §1

SC27B = system: SC27B
Procedure, shortened: as §1

TAB165 = system: TAB165
Procedure, shortened: as §1

Measured: Potency

CN1[C@H]2CC(OC(=O)[C@H](CO)c3ccccc3)C[C@H]1[C@H]1O[C@H]12 (stereo not given in full)
inactive: AA1029 | CP211 | CP217 | CP250 | CP252 | CP256 | CP260 | CP297 | CP315 | CP335 | DIV14 | DIV17 | FAB9 | ICS | JCK | N140 | PC15 | PC26 | SC27B | TAB165
